± gives the standard deviation of the averaged measurements.
What was measured:
Assay in all cases: relative enzymatic activity vs untreated control (fraction); higher = less inhibition
Details in all cases: 100 µM; incubation time: 2 h at 37 C
[1] = test system: DNA gyrase
Experimental: (§1)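 In vitro enzymatic inhibition assays (ProFoldin kits) for 12 purified essential E. coli enzymes or complexes, each treated with 218 active antibacterial compounds at 100 µM for 2 h at 37°C. Read-outs were fluorescence or absorbance (phosphate detection, dye binding), converted to activity via standard curves and expressed relative to untreated DMSO controls.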

[2] = molecular target: DNA helicase (UniProt P0ACB1)
Experimental: as §1

[3] = molecular target: DNA ligase (UniProt B1XA82)
Experimental: as §1

[4] = molecular target: DNA polymerase (UniProt P10443)
Experimental: as §1

[5] = molecular target: DNA primase (UniProt P0ABS7)
Experimental: as §1

[6] = molecular target: GlmU (UniProt A7ZTU1)
Experimental: as §1

[7] = molecular target: Guanlyate kinase (UniProt Q0TBG1)
Experimental: as §1

[8] = molecular target: MurA (UniProt Q3YX52)
Experimental: as §1

[9] = molecular target: T1, MurD (UniProt P14900)
T1 sequence (whole entry): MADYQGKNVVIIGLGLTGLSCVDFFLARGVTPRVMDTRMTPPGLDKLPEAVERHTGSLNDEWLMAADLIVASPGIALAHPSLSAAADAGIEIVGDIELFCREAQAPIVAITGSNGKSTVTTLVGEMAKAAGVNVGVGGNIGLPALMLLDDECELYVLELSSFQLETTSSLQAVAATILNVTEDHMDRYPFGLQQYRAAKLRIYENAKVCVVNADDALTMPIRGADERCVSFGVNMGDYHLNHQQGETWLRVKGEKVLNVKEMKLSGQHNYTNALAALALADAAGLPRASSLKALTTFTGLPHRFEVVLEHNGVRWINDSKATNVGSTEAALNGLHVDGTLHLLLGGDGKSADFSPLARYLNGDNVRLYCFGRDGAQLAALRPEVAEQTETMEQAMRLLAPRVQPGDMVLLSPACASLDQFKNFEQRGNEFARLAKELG
Experimental: as §1

[10] = molecular target: T2, MurF (UniProt P11880)
T2 sequence (whole entry): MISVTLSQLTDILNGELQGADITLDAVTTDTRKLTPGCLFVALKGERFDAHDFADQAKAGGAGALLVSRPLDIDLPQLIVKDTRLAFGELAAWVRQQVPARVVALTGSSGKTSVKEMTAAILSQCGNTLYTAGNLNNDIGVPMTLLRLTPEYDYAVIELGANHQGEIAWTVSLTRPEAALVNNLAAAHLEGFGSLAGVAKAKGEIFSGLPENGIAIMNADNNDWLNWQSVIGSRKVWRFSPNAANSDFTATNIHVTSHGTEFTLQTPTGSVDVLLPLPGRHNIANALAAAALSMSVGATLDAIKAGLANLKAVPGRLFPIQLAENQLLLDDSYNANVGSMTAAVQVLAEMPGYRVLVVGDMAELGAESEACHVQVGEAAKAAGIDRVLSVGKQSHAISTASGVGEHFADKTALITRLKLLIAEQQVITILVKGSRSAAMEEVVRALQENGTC
Experimental: as §1

[11] = test system: RNA polymerase
Experimental: as §1

Sequence of GlmU (A7ZTU1 whole entry, looked up): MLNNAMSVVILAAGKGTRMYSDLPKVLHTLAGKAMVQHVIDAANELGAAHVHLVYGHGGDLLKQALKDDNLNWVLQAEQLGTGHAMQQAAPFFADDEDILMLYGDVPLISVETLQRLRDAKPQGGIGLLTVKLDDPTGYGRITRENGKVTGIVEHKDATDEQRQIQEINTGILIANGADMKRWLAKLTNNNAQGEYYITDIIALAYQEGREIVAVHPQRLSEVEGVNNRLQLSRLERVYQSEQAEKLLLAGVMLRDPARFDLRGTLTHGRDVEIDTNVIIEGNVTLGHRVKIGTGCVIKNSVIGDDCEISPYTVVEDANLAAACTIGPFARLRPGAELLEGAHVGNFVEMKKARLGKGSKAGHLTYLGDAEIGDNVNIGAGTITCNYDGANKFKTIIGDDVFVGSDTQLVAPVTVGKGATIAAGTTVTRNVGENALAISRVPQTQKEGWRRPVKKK
Sequence of DNA helicase (P0ACB1 whole entry): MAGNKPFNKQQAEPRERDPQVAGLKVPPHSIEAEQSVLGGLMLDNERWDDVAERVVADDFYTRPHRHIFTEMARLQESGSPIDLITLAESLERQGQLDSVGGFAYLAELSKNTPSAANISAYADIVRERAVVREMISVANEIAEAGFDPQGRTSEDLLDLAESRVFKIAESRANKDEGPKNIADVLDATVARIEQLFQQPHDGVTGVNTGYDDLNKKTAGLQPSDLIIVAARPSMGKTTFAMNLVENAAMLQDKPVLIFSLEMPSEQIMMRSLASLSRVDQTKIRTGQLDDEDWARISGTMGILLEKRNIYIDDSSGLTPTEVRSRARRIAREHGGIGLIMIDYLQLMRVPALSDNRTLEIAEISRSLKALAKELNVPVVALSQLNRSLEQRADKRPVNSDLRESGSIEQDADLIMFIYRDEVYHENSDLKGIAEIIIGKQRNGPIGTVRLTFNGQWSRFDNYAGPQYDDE
Sequence of MurA (Q3YX52 whole entry): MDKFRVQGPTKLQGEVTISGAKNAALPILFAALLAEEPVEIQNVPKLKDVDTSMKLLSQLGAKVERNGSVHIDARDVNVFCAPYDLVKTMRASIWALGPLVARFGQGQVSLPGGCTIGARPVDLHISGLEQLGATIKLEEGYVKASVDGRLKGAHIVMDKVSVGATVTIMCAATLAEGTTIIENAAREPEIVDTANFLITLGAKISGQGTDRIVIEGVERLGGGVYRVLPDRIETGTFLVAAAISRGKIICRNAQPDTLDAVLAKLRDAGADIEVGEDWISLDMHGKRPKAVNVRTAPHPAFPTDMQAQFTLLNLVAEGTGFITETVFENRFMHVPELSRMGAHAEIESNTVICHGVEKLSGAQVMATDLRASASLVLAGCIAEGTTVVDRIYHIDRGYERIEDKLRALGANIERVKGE
Sequence of DNA primase (P0ABS7 whole entry): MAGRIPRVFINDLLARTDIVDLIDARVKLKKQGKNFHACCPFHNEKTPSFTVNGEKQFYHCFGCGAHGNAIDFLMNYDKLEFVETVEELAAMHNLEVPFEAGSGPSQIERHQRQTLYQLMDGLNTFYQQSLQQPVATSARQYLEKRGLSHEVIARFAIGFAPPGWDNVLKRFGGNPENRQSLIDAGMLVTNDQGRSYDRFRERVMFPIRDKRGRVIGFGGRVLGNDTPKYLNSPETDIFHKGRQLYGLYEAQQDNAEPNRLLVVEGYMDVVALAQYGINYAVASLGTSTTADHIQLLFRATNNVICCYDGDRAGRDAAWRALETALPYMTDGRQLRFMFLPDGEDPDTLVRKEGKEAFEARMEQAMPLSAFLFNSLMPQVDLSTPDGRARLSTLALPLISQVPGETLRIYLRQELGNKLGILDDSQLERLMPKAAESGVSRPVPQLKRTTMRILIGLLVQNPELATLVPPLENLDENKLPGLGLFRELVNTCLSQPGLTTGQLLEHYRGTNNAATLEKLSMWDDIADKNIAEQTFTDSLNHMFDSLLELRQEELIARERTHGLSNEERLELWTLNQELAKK
Sequence of Guanlyate kinase (Q0TBG1 whole entry): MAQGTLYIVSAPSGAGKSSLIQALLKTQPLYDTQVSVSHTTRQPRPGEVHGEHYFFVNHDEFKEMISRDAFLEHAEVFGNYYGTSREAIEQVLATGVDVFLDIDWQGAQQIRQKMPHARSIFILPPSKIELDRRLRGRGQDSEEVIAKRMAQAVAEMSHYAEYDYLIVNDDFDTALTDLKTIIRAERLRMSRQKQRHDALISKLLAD
Sequence of DNA ligase (B1XA82 whole entry): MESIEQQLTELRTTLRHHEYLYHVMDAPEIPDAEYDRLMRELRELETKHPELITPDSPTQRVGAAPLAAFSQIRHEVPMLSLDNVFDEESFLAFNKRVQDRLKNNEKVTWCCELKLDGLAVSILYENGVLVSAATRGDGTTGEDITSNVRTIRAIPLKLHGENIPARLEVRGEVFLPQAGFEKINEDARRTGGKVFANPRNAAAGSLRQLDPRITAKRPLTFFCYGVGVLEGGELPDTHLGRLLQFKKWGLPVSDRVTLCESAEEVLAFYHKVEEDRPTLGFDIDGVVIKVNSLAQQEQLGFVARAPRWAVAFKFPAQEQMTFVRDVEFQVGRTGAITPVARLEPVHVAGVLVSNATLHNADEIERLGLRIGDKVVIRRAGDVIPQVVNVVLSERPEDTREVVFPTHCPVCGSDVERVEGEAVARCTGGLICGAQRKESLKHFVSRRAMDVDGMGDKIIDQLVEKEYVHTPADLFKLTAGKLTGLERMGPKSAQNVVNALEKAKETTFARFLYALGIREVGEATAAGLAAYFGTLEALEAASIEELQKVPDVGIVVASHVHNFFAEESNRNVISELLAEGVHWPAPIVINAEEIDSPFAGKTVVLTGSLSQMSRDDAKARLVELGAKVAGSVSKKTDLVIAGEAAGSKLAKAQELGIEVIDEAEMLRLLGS
Sequence of DNA polymerase (P10443 whole entry): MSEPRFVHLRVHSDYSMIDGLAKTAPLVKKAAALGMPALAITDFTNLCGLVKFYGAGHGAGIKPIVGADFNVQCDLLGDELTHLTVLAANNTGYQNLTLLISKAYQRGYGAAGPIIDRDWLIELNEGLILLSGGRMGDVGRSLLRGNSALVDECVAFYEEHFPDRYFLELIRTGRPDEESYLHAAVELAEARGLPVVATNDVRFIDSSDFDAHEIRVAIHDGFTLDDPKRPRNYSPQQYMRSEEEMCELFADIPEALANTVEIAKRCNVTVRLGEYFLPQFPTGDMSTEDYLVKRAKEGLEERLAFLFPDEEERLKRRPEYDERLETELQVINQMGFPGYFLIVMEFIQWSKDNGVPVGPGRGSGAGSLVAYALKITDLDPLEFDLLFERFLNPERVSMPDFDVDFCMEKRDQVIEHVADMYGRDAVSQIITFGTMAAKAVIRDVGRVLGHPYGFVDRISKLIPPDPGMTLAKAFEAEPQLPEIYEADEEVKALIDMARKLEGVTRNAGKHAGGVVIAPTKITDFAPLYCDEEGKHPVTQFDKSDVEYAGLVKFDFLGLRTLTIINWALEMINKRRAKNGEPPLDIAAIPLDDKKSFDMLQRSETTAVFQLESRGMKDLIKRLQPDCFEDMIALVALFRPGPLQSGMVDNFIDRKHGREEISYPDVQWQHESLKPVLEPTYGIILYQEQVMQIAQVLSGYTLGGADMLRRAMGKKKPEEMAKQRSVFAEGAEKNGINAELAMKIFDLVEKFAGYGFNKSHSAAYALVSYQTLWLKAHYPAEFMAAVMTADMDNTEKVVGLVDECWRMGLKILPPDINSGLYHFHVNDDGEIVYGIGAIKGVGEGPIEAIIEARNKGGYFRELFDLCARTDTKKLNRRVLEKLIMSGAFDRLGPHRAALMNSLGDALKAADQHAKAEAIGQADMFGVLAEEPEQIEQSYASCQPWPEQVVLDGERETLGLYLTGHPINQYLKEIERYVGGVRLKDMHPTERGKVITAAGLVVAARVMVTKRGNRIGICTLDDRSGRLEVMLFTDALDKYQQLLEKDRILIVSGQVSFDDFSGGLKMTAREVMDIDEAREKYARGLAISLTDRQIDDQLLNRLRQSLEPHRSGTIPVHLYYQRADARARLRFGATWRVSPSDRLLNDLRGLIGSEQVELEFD

Compound | relative enzymatic activity [1] | relative enzymatic activity [2] | relative enzymatic activity [3] | relative enzymatic activity [4] | relative enzymatic activity [5] | relative enzymatic activity [6] | relative enzymatic activity [7] | relative enzymatic activity [8] | relative enzymatic activity [9] | relative enzymatic activity [10] | relative enzymatic activity [11]
CC(C)[C@@H](CC[C@@H](C)[C@H]1CC[C@H]2[C@@H]3[C@H](O)C[C@H]4C[C@@H](NCCCNCCCCNCCCN)CC[C@]4(C)[C@H]3CC[C@]12C)OS(=O)(=O)O | 1.18 ± 0.2 | 0.0588 ± 0.066 | 0.674 ± 0.096 | 0.126 ± 0.02 | 0.419 ± 0.016 | 0.813 ± 0.091 | 0.334 ± 0.028 | 0.187 ± 0.029 | 0.59 ± 0.41 | 1.03 ± 0.027 | 0.146 ± 0.0049
CN[C@H]1CN(c2ccc3c(=O)c(C(=O)O)cn(-c4nccs4)c3n2)C[C@@H]1OC | 0.253 ± 0.27 | 0.18 ± 0.16 | 0.706 ± 0.08 | 0.641 ± 0.27 | 0.622 ± 0.13 | 1 ± 0.039 | 0.851 ± 0.064 | 0.603 ± 0.14 | 0.58 ± 0.36 | 0.955 ± 0.21 | 0.769 ± 0.11
CC(C)(ON=C(C(=O)NC1C(=O)N2C(C(=O)[O-])=C(C[n+]3ccccc3)CSC12)c1csc(N)n1)C(=O)O (stereo not drawn) | 0.0358 ± 0.051 | 0.494 ± 0.12 | 1.08 ± 0.29 | 0.444 ± 0.021 | 0.593 ± 0.11 | 0.79 ± 0.019 | 0.876 ± 0.015 | 0.0456 ± 0.016 | 0.548 ± 0.37 | 0.924 ± 0.15 | 0.137 ± 0.0022
CCn1cc(C(=O)O)c(=O)c2cnc(N3CCNCC3)nc21 | 0.262 ± 0.12 | 0.533 ± 0.057 | 0.92 ± 0.084 | 1.16 ± 0.2 | 0.876 ± 0.015 | 0.94 ± 0.024 | 0.891 ± 0.16 | 0.865 ± 0.047 | 0.583 ± 0.38 | 1.136 ± 0.011 | 0.83 ± 0.027
NC(=O)N/N=C/c1ccc([N+](=O)[O-])o1 | 0.691 ± 0.48 | 0.657 ± 0.29 | 0.974 ± 0.26 | 1.04 ± 0.16 | 0.761 ± 0.072 | 1.006 ± 0.004 | 0.751 ± 0.048 | 0.504 ± 0.021 | 0.507 ± 0.66 | 0.962 ± 0.21 | 0.734 ± 0.088
CC(C)(C)CC(C)(C)c1ccc(OCCOCC[N+](C)(C)Cc2ccccc2)cc1.[Cl-] | 0.0482 ± 0.068 | 0.0168 ± 0.00082 | 0.917 ± 0.17 | 0.4 ± 0.06 | 0.709 ± 0.21 | 0.121 ± 0.031 | 0.439 ± 0.06 | 0.0623 ± 0.0083 | 0.114 ± 0.033 | 0.193 ± 0.035 | 0.838 ± 0.16
CC(NCCCc1cccc(C(F)(F)F)c1)c1cccc2ccccc12.Cl (stereo not drawn) | 1.09 ± 0.12 | 0.434 ± 0.07 | 1.1 ± 0.31 | 1.18 ± 0.25 | 0.676 ± 0.16 | 1.08 ± 0.17 | 1.01 ± 0.032 | 0.749 ± 0.32 | 0.58 ± 0.37 | 0.953 ± 0.19 | 0.817 ± 0.077
Cc1scc2c1N(C(=O)CN1CCN(C)CC1)c1ccccc1NC2=O.Cl | 0.878 ± 0.31 | 0.526 ± 0.058 | 1.12 ± 0.35 | 1.17 ± 0.21 | 0.65 ± 0.14 | 1.1 ± 0.12 | 0.9435 ± 0.0079 | 0.703 ± 0.12 | 0.608 ± 0.41 | 0.931 ± 0.16 | 0.841 ± 0.091
CON=C(C(=O)N[C@@H]1C(=O)N2C(C(=O)O)=C(CSc3nc(=O)c(O)nn3C)CS[C@H]12)c1csc(N)n1 | 0.722 ± 0.42 | 0.448 ± 0.015 | 0.961 ± 0.042 | 1.05 ± 0.24 | 0.8 ± 0.022 | 0.861 ± 0.055 | 0.984 ± 0.11 | 0.0646 ± 0.0061 | 0.568 ± 0.39 | 0.955 ± 0.25 | 0.524 ± 0.35
CCCCCCCCCCCCC[N+](C)(C)Cc1ccccc1 | 0.675 ± 0.95 | 0.0123 ± 0.0012 | 0.955 ± 0.043 | 1.04 ± 0.27 | 0.787 ± 0.099 | 0.0868 ± 0.0048 | 0.396 ± 0.0083 | 0.0305 ± 0.016 | 0.0614 ± 0.011 | 0.177 ± 0.064 | 0.919 ± 0.13
CC[C@H]1OC(=O)[C@H](C)[C@@H](O[C@H]2C[C@@](C)(OC)[C@@H](O)[C@H](C)O2)[C@H](C)[C@@H](O[C@@H]2O[C@H](C)C[C@H](N(C)C)[C@H]2O)[C@](C)(OC)C[C@@H](C)C(=O)[C@H](C)[C@@H](O)[C@]1(C)O | 0.647 ± 0.56 | 0.732 ± 0.33 | 0.901 ± 0.15 | 1.15 ± 0.22 | 0.831 ± 0.025 | 1.03 ± 0.0049 | 0.97 ± 0.048 | 0.856 ± 0.12 | 0.58 ± 0.37 | 0.942 ± 0.24 | 0.862 ± 0.13
CS(=O)(=O)c1ccc(C(O)C(CF)NC(=O)C(Cl)Cl)cc1 (stereo not drawn) | 0.854 ± 0.44 | 0.577 ± 0.2 | 1.21 ± 0.24 | 1.29 ± 0.35 | 0.8787 ± 0.0014 | 0.977 ± 0.042 | 0.976 ± 0.14 | 0.796 ± 0.099 | 0.575 ± 0.38 | 0.945 ± 0.21 | 0.916 ± 0.026
COc1c(N2CCNC(C)C2)c(F)cc2c(=O)c(C(=O)O)cn(C3CC3)c12 (stereo not drawn) | 0.0476 ± 0.067 | 0.48 ± 0.021 | 0.942 ± 0.14 | 1.09 ± 0.15 | 0.876 ± 0.017 | 0.989 ± 0.034 | 0.899 ± 0.084 | 0.804 ± 0.16 | 0.577 ± 0.36 | 0.942 ± 0.26 | 0.763 ± 0.0079
N[C@@H](C(=O)N[C@@H]1C(=O)N2C(C(=O)O)=C(Cl)CC[C@H]12)c1ccccc1 | 0.732 ± 0.43 | 0.524 ± 0.089 | 0.931 ± 0.12 | 1.03 ± 0.087 | 0.831 ± 0.025 | 1 ± 0.036 | 0.943 ± 0.061 | 0.582 ± 0.21 | 0.603 ± 0.4 | 0.963 ± 0.22 | 0.811 ± 0.13
CON=C(C(=O)NC1C(=O)N2C(C(=O)O)=C(C[N+]3(C)CCCC3)CSC12)c1csc(N)n1.[Cl-] (stereo not drawn) | 0.384 ± 0.0047 | 0.431 ± 0.059 | 1.345 ± 0.0088 | 1.28 ± 0.35 | 0.724 ± 0.23 | 0.969 ± 0.022 | 1.02 ± 0.026 | 0.222 ± 0.0031 | 0.568 ± 0.37 | 0.962 ± 0.17 | 0.897 ± 0.023
Cc1nnc(SCC2=C(C(=O)[O-])N3C(=O)C(NC(=O)Cn4cnnn4)C3SC2)s1.[Na+] (stereo not drawn) | 1.26 ± 0.15 | 0.672 ± 0.26 | – | 1.45 ± 0.57 | 0.707 ± 0.18 | 0.951 ± 0.036 | 1.13 ± 0.052 | 0.255 ± 0.063 | 0.612 ± 0.43 | 0.89 ± 0.17 | 0.961 ± 0.05
CC(=O)OCC1=C(C(=O)[O-])N2C(=O)C(NC(=O)Cc3cccs3)C2SC1.[Na+] (stereo not drawn) | 0.626 ± 0.6 | 0.395 ± 0.012 | 1.26 ± 0.12 | 1.09 ± 0.26 | 0.713 ± 0.036 | 1 ± 0.084 | 0.974 ± 0.057 | 0.0754 ± 0.023 | 0.597 ± 0.38 | 0.958 ± 0.23 | 0.622 ± 0.13
O=c1[nH]cc(F)c(=O)[nH]1 | 0.73 ± 0.39 | 0.568 ± 0.12 | 0.9871 ± 0.0093 | 0.593 ± 0.47 | 0.852 ± 0.023 | 0.981 ± 0.051 | 0.86 ± 0.071 | 0.673 ± 0.18 | 0.572 ± 0.36 | 0.972 ± 0.2 | 0.688 ± 0.065
Oc1c(Cl)cc(Cl)c2cccnc12 | 0.515 ± 0.28 | 0.476 ± 0.16 | 1.11 ± 0.24 | 1.11 ± 0.21 | 0.637 ± 0.12 | 1.21 ± 0.19 | 0.854 ± 0.039 | 0.88 ± 0.26 | 0.642 ± 0.46 | 0.98 ± 0.18 | 0.7619 ± 0.0022
